# Test results published in PubChem BioAssay AID1220 (Sanford-Burnham Center for Chemical Genomics, 2008).
# Screen size: about 190,000 compounds; about 1,300 (0.68%) were called active. No stated cut-off is given here; in the data, active means inhibition above about 50%; inactive means the rest. For the sample, actives were picked, then their nearest neighbours and some compounds at random.
# Molecular target: Mannose-6-phosphate isomerase (Homo sapiens) (UniProt P34949)
# Experiment: human PMI inhibitors, high substrate, primary screen, biochemical, fluorescence intensity, high mannose 6-phosphate (AID 1220)
# Details: recombinant PMI enzyme, coupled fluorescence intensity; at 20 µM; active compounds read high
# Chain of Mannose-6-phosphate isomerase (Homo sapiens) (P34949 whole entry, looked up): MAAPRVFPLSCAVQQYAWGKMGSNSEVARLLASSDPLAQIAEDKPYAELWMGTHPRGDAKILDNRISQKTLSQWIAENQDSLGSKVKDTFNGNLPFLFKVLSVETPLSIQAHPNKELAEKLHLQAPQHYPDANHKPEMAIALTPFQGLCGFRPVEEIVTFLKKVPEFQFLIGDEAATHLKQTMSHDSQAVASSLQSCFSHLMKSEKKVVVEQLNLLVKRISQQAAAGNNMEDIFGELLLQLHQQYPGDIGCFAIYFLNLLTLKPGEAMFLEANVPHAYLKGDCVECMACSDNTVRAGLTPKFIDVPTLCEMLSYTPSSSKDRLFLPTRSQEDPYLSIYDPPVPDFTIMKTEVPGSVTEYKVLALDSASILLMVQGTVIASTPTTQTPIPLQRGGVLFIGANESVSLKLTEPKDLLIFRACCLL
row,Structure (SMILES),inhibition
1,CC(=O)Nc1c(O)c2ccccc2[nH]c1=O,17.5% (inactive)
2,CCOC(=O)N1CCN(S(=O)(=O)c2ccc(C(=O)NNc3nc4c(C)cccc4s3)cc2)CC1,1.7% (inactive)
3,O=C(Oc1c(CN2CCOCC2)cc(Cl)c2cccnc12)c1ccccc1,56.3% (active)
4,O=C(/C=C/c1ccc(-c2ccccc2[N+](=O)[O-])o1)c1ccco1,51.7% (active)
5,CSc1nc2ccccc2n1CC(=O)N1CCCCC1,8.7% (inactive)
6,O=C(O)CSCC(=O)Nc1ccc(Cl)cc1C(F)(F)F,-0.6% (inactive)
7,Cc1ccc(S(=O)(=O)N(C(=O)c2ccncc2)c2ccc3oc4c(c3c2)CCCC4)cc1[N+](=O)[O-],1.1% (inactive)
8,CCOc1cc(C(=O)N2CCN(c3ccc(C(C)=O)cc3)CC2)cc(OCC)c1OCC,6.8% (inactive)
9,O=C(CCCN1C(=O)c2ccccc2C1=O)Nc1c2c(nc3c1CCC3)CCC2,-20.1% (inactive)
10,C=CCN(CC=C)C(=S)Nc1ccc2nsnc2c1,55.3% (active)
11,Cc1nc2ccc(NC(=S)N3CCOCC3)cc2nc1C,45.1% (inactive)
12,c1ccn2c(Cc3nnc4ccccn34)nnc2c1,-7.1% (inactive)
13,CC(/C=N\NC(=O)CN1CCN(Cc2ccccc2)CC1)=C\c1ccco1,9.7% (inactive)
14,O=C(NCc1ccc(Cl)cc1)c1ccc(-c2ccccc2C(F)(F)F)o1,2.3% (inactive)
15,CC1=C(C)CC(C(=O)N2CCN(Cc3ccccc3)CC2)C(C(=O)O)C1 (stereo unspecified),9.2% (inactive)
16,O=C(c1cc(-c2ccco2)on1)N1CCN(c2ccccc2)CC1,53.3% (active)
17,CCC(=O)N(CC)C1=C(O)c2ccccc2C(=O)C1=O,15.9% (inactive)
18,Cc1ccc(OCCC(=O)Nc2ccc(C)c(F)c2)cc1,16.2% (inactive)
19,O=C(CN1CCN(C(=O)N2CCCCC2)CC1)Nc1ccc(F)cc1,6.5% (inactive)
20,O=C(Nc1ccccc1Br)c1c(F)cccc1Cl,-8.7% (inactive)
21,COCCn1c(=O)c2c(nc3n2CCN3c2ccc(C)cc2)n(C)c1=O,0.4% (inactive)
22,CN(C)S(=O)(=O)c1cccc(NC(=S)NC2CCCCC2)c1,-2.3% (inactive)
23,CCn1c(C)c(C(C)=O)c(N2CCN(c3ccc(OC)cc3)CC2)nc1=S,50.3% (active)

row,Structure (SMILES),inhibition
1,CCn1c(C)cc(C=C2C(=O)c3ccccc3C2=O)c1C,20.2% (inactive)
2,CC(C(=O)Nc1ccncc1)(c1ccccc1)c1ccccc1,10.8% (inactive)
3,CCOC(=O)c1ccc(NCc2nc3ccccc3[nH]2)cc1,-1.4% (inactive)
4,CN(CP(=O)(O)CCc1ccccc1)S(C)(=O)=O,3.2% (inactive)
5,Cc1oc(/N=C/c2cccc3ccccc23)c(C#N)c1C,20.1% (inactive)
6,CCCn1c(=N)c(C(=O)NCC2CCCO2)cc2c(=O)n3cccc(C)c3nc21 (stereo unspecified),13.9% (inactive)
7,CCSc1nnc(-c2ccccc2N)c(=O)[nH]1,-2% (inactive)
8,O=C(Cn1nc(-c2ccccc2)ccc1=O)Nc1cccc(NC(=O)c2ccccn2)c1,-11.7% (inactive)
9,Oc1ccc(Br)cc1C=Nc1ccc2c3c(cccc13)CC2,67.1% (active)
10,OC(c1ccccc1)c1nc2ccccc2s1 (stereo unspecified),6% (inactive)
11,COc1ccc(/C(=C/Nc2cccc(Br)c2)C(C)=O)cc1OC,4.4% (inactive)
12,CCOC(=O)c1c(C)oc2c1c(C(c1cccnc1)N1CCOCC1)c(O)c1ccccc12 (stereo unspecified),58% (active)
13,CN(C)c1ccc(C(=S)N2CCN(C(=S)Nc3cccc4ccccc34)CC2)cc1,51.7% (active)
14,C=CCc1cccc(C=Nc2ccc(Br)cc2)c1O,-8.2% (inactive)
15,Oc1ccc(NCc2ccccc2OCc2ccccc2F)cc1,25% (inactive)
16,COc1ccc(Br)cc1C1CC(=O)N2CN(Cc3ccccc3)CSC2=C1C#N (stereo unspecified),55.7% (active)
17,COc1ccc2nc(SC)c(C#N)cc2c1,52.1% (active)
18,COC(=O)c1nnn(-c2nc(N3CCOCC3)nc(N3CCOCC3)n2)c1C,8.7% (inactive)
19,CCOC(=O)C1CCCN(c2cc(NCCCO)c([N+](=O)[O-])c3nonc23)C1 (stereo unspecified),55.2% (active)
20,COn1c(C)c(C(C)=O)c2c3no[n+]([O-])c3ccc21,8.2% (inactive)
21,CCOc1ccc(NC(=O)c2ccc(NC(=S)NC3CCCCC3)cc2)cc1,52.6% (active)
22,CCn1c(SCC(=O)N/N=C/C=C\c2ccccc2[N+](=O)[O-])nc2ccccc21,6.4% (inactive)
23,C#CCNC(=O)C1=C[C@H](c2csc3ccccc23)C[C@H](OCCCCO)O1,30.3% (inactive)

row,Structure (SMILES),inhibition
1,CCOc1ccc(N=C2Sc3nc4ccc(C)cc4cc3CN2CCOC)cc1,9.3% (inactive)
2,CN(CCO)c1cc(N2CCN(C(=O)c3ccco3)CC2)c2nonc2c1[N+](=O)[O-],12.4% (inactive)
3,COc1ccc(/C(C)=N\NS(=O)(=O)c2ccccc2)cc1OC,4.4% (inactive)
4,CCOC(=O)CCCNC(=O)COC(=O)c1cccc(C)c1O,-3.7% (inactive)
5,O=C(COc1cccc(C(F)(F)F)c1)N1CCN(c2ccc(O)cc2)CC1,50.6% (active)
6,CN1C(=S)N(c2ccccc2)C(=O)/C1=C/c1ccco1,-16.2% (inactive)
7,NC(=O)C1=C[C@@H](c2ccc(C(F)(F)F)cc2)C[C@@H](OCCCCO)O1,57.4% (active)
8,O=C(C1CC1)N1CCc2cc(Br)cc(S(=O)(=O)NC3CCCCC3)c21,2.5% (inactive)
9,O=C(CNc1cccc2ccccc12)N/N=C/c1ccc([N+](=O)[O-])cc1,18.1% (inactive)
10,O=C1CCC2=C(CCCC2=O)N1,0.9% (inactive)
11,CN(C)c1ccc(/C=C/C=N/Nc2nc(N3CCOCC3)nc(N3CCOCC3)n2)cc1,8.9% (inactive)
12,CCOC(=O)C1CCN(C(=O)CSc2nccc(C)n2)CC1,-8.5% (inactive)
13,CC1=Nc2ncnn2C(c2ccccc2)/C1=N\O (stereo unspecified),-9.4% (inactive)
14,CCc1cc(C(=O)Cc2cnn(-c3ccccc3)c2)c(O)cc1O,15.5% (inactive)
15,Nc1cc(N)c(OCC(F)(F)F)cc1OCC(F)(F)F,55.8% (active)
16,C=CCSc1nnc(NC(=O)CSc2nc3ccccc3[nH]2)s1,4.3% (inactive)
17,COc1cc(-c2nc3ccccn3c2/N=C/c2cc(OC)c(O)cc2Cl)ccc1O,41.9% (inactive)
18,Cn1c(=O)c2c(nc(SCC(=O)Nc3ccccc3)n2C)n(C)c1=O,6.1% (inactive)
19,CCOC(=O)c1nc(N)c(=O)n(-c2ccc(C)cc2)n1,-8.9% (inactive)
20,COCCOC(=O)/C(=C/c1ccc(OC(=O)c2ccccc2)cc1)C(C)=O,0.4% (inactive)
21,Cc1cccc(NC(=O)Cn2nnc(-c3ccc(CN4CCCC4)cc3)n2)c1C,0.5% (inactive)
22,Cc1ccc(C)c(N2CCN(CCCNC(=O)Cn3cccc3C(=O)c3ccccc3)CC2)c1,-7.6% (inactive)
23,O=C(O)c1cccc(NS(=O)(=O)c2ccc(-c3ccc(S(=O)(=O)Nc4cccc(C(=O)O)c4)cc3)cc2)c1,53.1% (active)

row,Structure (SMILES),inhibition
1,COc1ccc(C(CC(=O)Nc2cc([N+](=O)[O-])ccc2OC)c2ccccc2)cc1 (stereo unspecified),54.1% (active)
2,CCOc1cc(N2CCOCC2)c(OCC)cc1NC(=O)C(C)(C)C,27.9% (inactive)
3,CC(C)N1CCN(c2ccncc2S(=O)(=O)N2CCOCC2)CC1,-5.7% (inactive)
4,O=C(NC1CC1)C1=C[C@@H](c2ccc(Br)cc2)C[C@@H](OCCCCO)O1,-2.7% (inactive)
5,CCOC(=O)C1=C(c2ccccc2)NC(SCC(=O)Nc2cccc(C)c2)=C(C#N)C1c1ccco1 (stereo unspecified),15.6% (inactive)
6,Cc1ccc(NC(=S)NN(C)c2cc(C)nc(C)n2)cc1,-11% (inactive)
7,CCOC(=O)/C=C/C(=O)OCC(=O)Nc1c(Cl)cccc1Cl,-9.4% (inactive)
8,Nc1cc(-c2cccc(Br)c2)nn1Cc1ccccc1,11.2% (inactive)
9,CC(C)(C)NC(=S)NCc1ccc2c(c1)OCO2,-10.4% (inactive)
10,Nc1ccc2ncccc2c1N,49.6% (inactive)
11,CC(=O)Nc1ccc2ccccc2c1,6.5% (inactive)
12,COc1cccc(C(=O)Nc2cccc(-c3ccc4nncn4n3)c2)c1OC,-2.3% (inactive)
13,COc1ccccc1OCC(=O)Nc1ccccn1,1.4% (inactive)
14,Nc1ccc(Cc2ccc(N)c(O)c2)cc1O,46.8% (inactive)
15,Cc1ccc(-n2nnnc2Sc2nc([N+](=O)[O-])nn2C)cc1,18.5% (inactive)
16,Cc1ccc(C)c(N2CCN(C(=O)CNS(=O)(=O)c3cccs3)CC2)c1,-4.9% (inactive)
17,Clc1nssc1=Nc1ccccc1,36.5% (inactive)
18,O=S(=O)(N/N=C/c1ccc(F)cc1)c1ccccc1,4.7% (inactive)
19,Cc1noc(C(=O)Nc2ccccc2C(F)(F)F)c1Cl,59.4% (active)
20,Nc1ccc(N2CCCCC2)c2nonc12,68.3% (active)
21,O=S(=O)(Cc1ccc(Cl)cc1)NCC1CCCO1 (stereo unspecified),14.9% (inactive)
22,Cc1ccc(NCc2nnc(SCC(=O)NCc3ccco3)n2CC2CCCO2)c(C)c1 (stereo unspecified),8% (inactive)
23,CC(C)Oc1ccc(C(CC(=O)O)n2cnnn2)cc1 (stereo unspecified),2% (inactive)

row,Structure (SMILES),inhibition
1,Cc1cc2ccccc2n1CCNC(=O)C(C)Oc1ccccc1 (stereo unspecified),5.6% (inactive)
2,CN(C)CCCCOc1cccc(Br)c1,-14% (inactive)
3,Fc1ccc(N2CCN(C3=Nc4cccc5cccc3c45)CC2)cc1,32.1% (inactive)
4,CCOC(=O)c1nn(-c2ccc(OC)cc2)c(=O)c2c(N)scc12,27.4% (inactive)
5,COc1ccc(-n2c(C)cc(C(=O)COc3ccc(C)nc3[N+](=O)[O-])c2C)cc1,41% (inactive)
6,Cc1c(Cl)cccc1NC(=O)CSc1nnc(CCNC(=O)OC(C)(C)C)o1,3.7% (inactive)
7,CCc1cccc(C)c1NC(=O)CO/N=C(\C)c1cc2ccccc2o1,60.5% (active)
8,O=C(CNC(=O)C1COc2ccccc2O1)N/N=C\c1cccc(O)c1 (stereo unspecified),-10.8% (inactive)
9,COc1ccc(/C=N\NC(=O)C2C(=O)NCC2c2ccccc2)cc1O (stereo unspecified),8.9% (inactive)
10,Oc1ccc(CN2CCC(Cc3ccccc3)CC2)c2cccnc12,46.2% (inactive)
11,O=c1cc(CN2CCN(c3ccccn3)CC2)nc2sccn12,9.8% (inactive)
12,CCOc1cc(NC(=S)NCCCN2CCOCC2)c(OCC)cc1NC(=O)c1ccccc1,24.1% (inactive)
13,Cn1c(=O)c2cc(S(=O)(=O)NC(C(=O)Nc3cccc(F)c3)c3ccccc3)ccc2n(C)c1=O (stereo unspecified),1.9% (inactive)
14,COc1cccc(C=Nc2cc(C)cc(C)c2)c1O,17.1% (inactive)
15,COC(=O)C1=C(C)N(CCc2ccc(OC)c(OC)c2)C(=O)/C1=C\c1ccc(O)cc1,6% (inactive)
16,C=CCn1c(NS(=O)(=O)c2ccccc2)c(S(=O)(=O)c2ccc(C)cc2)c2nc3ccccc3nc21,52.4% (active)
17,CC(=O)OCCNc1cc(SC(C)C)c2nonc2c1[N+](=O)[O-],52% (active)
18,COc1cccc(C(=O)Nc2ccc(S(=O)(=O)Nc3onc(C)c3C)cc2)c1,-1.9% (inactive)
19,Nc1ccc(Nc2ccccc2N)cc1,52.9% (active)
